High-throughput results: PubChem BioAssay, National Center for Advancing Translational Sciences (NCATS)
Sampled rows, rich in hits. Any-hit rate of the full collection: about 19%.
TGFb SMAD3 inh – blocks TGF-b signaling | HepG2 CAGA-GFP TGF-b/SMAD3 reporter, GFP fluorescence, 18 h; TGF-beta stimulated, 500 pg/mL final | Potency, µM (titrated, usually from 46.1 µM), usual class: inhibitors | 410,000 compounds, 1.2% hits; further: nearly all actives have a fitted effect of over 65% in size
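Inhibition was scored as loss of TGF-beta-induced (500 pg/mL final, 18 hours, 37 degrees C) GFP in HEPG2 cells carrying a CAGA-GFP reporter, in DMEM with 1% FBS. Well GFP was summed per cell; Activity was normalised to unstimulated and stimulated DMSO wells, then concentration-response fitting.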
ASM inhibitor – human S-ASM enzyme inhibition; P17405; placental ASM, HMU-PC fluorogenic substrate, 60 min; Potency, µM (top dose mostly 57.5 µM), most hits filed as inhibitors; 340,000 compounds, 0.006% hits; AID 504937
Target sequence (P17405 47-631 limits assumed): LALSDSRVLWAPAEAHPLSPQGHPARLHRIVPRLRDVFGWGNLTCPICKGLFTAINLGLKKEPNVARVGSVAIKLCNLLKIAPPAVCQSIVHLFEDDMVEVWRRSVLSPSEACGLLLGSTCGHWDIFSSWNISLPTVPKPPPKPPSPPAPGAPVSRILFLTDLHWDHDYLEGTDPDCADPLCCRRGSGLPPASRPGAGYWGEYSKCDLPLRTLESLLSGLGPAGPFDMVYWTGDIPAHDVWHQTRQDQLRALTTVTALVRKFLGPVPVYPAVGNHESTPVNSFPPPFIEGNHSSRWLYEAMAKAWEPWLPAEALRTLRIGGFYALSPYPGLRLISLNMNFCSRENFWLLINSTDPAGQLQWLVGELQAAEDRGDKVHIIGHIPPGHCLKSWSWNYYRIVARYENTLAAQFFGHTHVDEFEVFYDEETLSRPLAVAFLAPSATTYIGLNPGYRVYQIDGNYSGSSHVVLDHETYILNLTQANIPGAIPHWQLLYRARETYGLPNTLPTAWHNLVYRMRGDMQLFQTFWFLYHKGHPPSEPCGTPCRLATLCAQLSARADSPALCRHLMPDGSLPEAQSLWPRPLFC
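Fluorescence read-out (Ex 386 nm, Em 447 nm) after stopping the reaction at pH 10. Enzyme: ASM from human placenta; substrate HMU-PC0, 9 uM final; 60 min, 37 °C. Compound preincubation 10 min, ambient temperature.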
DT40 TDP1 CPT – DT40-hTDP1 cell growth loss with CPT; chicken DT40 Tdp1-/-;hTDP1 cells + 20 nM CPT, ATP luminescence, 48 h; Potency, µM (highest dose often 46.2 µM), usual class: inhibitors; 420,000 compounds, 12% hits; further: nearly all actives have a fitted effect of over 55% in size
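Chicken DT40 Tdp1-/- cells stably complemented with human TDP1 were seeded at 400 cells/well in medium containing 20 nM camptothecin, exposed to pin-transferred compounds, and grown at 37 °C for at least 48 hr. Viability was read as ATP luminescence.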
HepG2 viability – HepG2 cytotoxicity, counter-screen for TGF-b inhibitors. AID 588856. 410,000 compounds, 0.76% hits. HepG2 CAGA-GFP viability, ATP luminescence, 18 h. Potency, µM (titrated, usually from 46.1 µM), hits mostly cytotoxic
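CellTiter-Glo luminescence gave cytotoxicity after 18 hours at 37 degrees C. The cells were HepG2 CAGA-GFP in 1% FBS DMEM, stimulated with 500 pg/mL TGF-beta after compound addition. %Activity was normalised to no-cell wells (complete cell-killing) and DMSO (no toxicity), and curves were fitted and classified.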
TDP1 cell noCPT – qHTS for Inhibitors of human tyrosyl-DNA phosphodiesterase 1 (TDP1): qHTS in cells in absence of CPT; DT40 Tdp1-/- hTDP1 cells, no CPT, ATP luminescence, 48 h; Potency, µM (highest dose often 46.2 µM), hits mostly inhibitors; 420,000 compounds, 15% hits; AID 686978, 2013; further: nearly all actives have a fitted effect of over 55% in size
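Seeded 400 DT40-hTDP1 cells/well (vehicle DMSO, no 20 nM CPT); pinned compounds; ≥48 hr at 37 °C; CellTiter-Glo luminescence as viability measure.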
IL-1B inflam inh – blocks inflammasome-driven IL-1 beta release | THP-1 LPS/ATP IL-1B secretion, AlphaLISA, 16 h; hits give low values | activity change, % at 57.5 µM | 360,000 compounds, 4.7% hits; in the data active means activity change below about -50%; inconclusive means mostly about -30% to -49%
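THP-1 cells pretreated 1 hr with compounds (up to 57.5 uM final), then stimulated with LPS (250 ng/mL final) plus ATP (1.25 mM final); secreted IL-1B measured by AlphaLISA after 16 hr, decreased signal indicating inhibition.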
Large screens that a line does not name were inactive. Unless noted, the call rests on the fitted dose curve; in most records, active means well fitted curve in the direction sought with a large enough effect; inconclusive means small, poorly fitted or top-dose-only effect, or another doubt; inactive means no such curve, though single readings can be large; an effect the other way counts as inactive or inconclusive.

O=C(N/N=C/c1ccco1)C1CCCC1	none
CCn1c(=O)cc(SCC(=O)N2CCN(C(=O)c3ccco3)CC2)c2ccccc21	TDP1 cell noCPT inconclusive, IL-1B inflam inh -52
COc1cccc(C2=CC(=O)C(C(C)(C)C)N2C(C)(C)C)c1 (centres undefined)	TGFb SMAD3 inh inconclusive, DT40 TDP1 CPT inconclusive, TDP1 cell noCPT 20.6µM
COC(=O)C1=C(N)Oc2cc(C)n(C)c(=O)c2C1c1ccc(Cl)cc1 (centres undefined)	TGFb SMAD3 inh inconclusive, DT40 TDP1 CPT inconclusive, TDP1 cell noCPT 14.6µM
CCn1c(=N)n(CC(=O)c2ccc(OC)cc2)c2ccccc21	DT40 TDP1 CPT inconclusive, TDP1 cell noCPT inconclusive, IL-1B inflam inh inconclusive
CC(/C=C1\SC(=Nc2cccnc2)NC1=O)=C\c1ccccc1	DT40 TDP1 CPT 4.1µM, TDP1 cell noCPT 2.9µM
O=c1[nH]cc(COCC(F)CCl)c(=O)[nH]1 (centres undefined)	none
CCCc1cc(C(=O)Cc2ccccn2)c(O)cc1O	none
CCCNC(=O)c1ccc(Cn2c(SCC(=O)NC(C)C)nc3ccccc3c2=O)cc1	none (no result: ASM inhibitor, IL-1B inflam inh)
C=C(C1=CCN(S(=O)(=O)C(C)(C)C)[C@H]1CCO)c1ccccc1	DT40 TDP1 CPT inconclusive, TDP1 cell noCPT 16.4µM
CC(C)CC(COCc1ccc(F)cc1)N1CCN(C(=O)c2cccc(C(F)(F)F)c2)CCC1=O (centres undefined)	DT40 TDP1 CPT inconclusive, TDP1 cell noCPT inconclusive
O=C(N/N=C/c1ccc[nH]1)c1ccc(O)cc1	none
CNC(=O)c1cc(C(=O)c2ccc(Cl)cc2)c(Br)[nH]1	DT40 TDP1 CPT inconclusive, TDP1 cell noCPT inconclusive
CN1CCN(Cc2ccc(Sc3ccc(Cl)cc3)c([N+](=O)[O-])c2)CC1	DT40 TDP1 CPT inconclusive, TDP1 cell noCPT 14.6µM, IL-1B inflam inh -92.1
COc1ccc(NCc2nnc(SCC#N)n2-c2ccccc2OC)cc1	DT40 TDP1 CPT inconclusive, TDP1 cell noCPT 16µM
Cc1ccccc1OCC(O)CN1CCC(C)CC1 (centres undefined)	none
CN(C)S(=O)(=O)c1ccc(N2CCCC2)c(C(=O)N2CCN(S(=O)(=O)c3ccccc3F)CC2)c1	DT40 TDP1 CPT inconclusive
CNC(=O)NC(=O)C(C)OC(=O)c1ccc(Cl)c(S(=O)(=O)Nc2ccc(F)cc2)c1 (centres undefined)	TDP1 cell noCPT inconclusive
CCC(C)C(NC(=O)c1ccc(Cl)cc1)C(=O)Nc1cccnc1 (centres undefined)	IL-1B inflam inh -85
Cc1ccc(OCCCN2C(=O)C(=O)c3cccc(C)c32)cc1	TGFb SMAD3 inh inconclusive, DT40 TDP1 CPT 7.3µM, TDP1 cell noCPT 15µM
CC(=O)N1c2ccc(S(=O)(=O)NCc3ccc(Cl)cc3)cc2CC1C (centres undefined)	TGFb SMAD3 inh inconclusive, DT40 TDP1 CPT inconclusive, TDP1 cell noCPT 23µM (no result: ASM inhibitor, IL-1B inflam inh)
CCOc1ccccc1-n1nnc(S(=O)(=O)c2ccc(C)cc2)c1N	DT40 TDP1 CPT inconclusive, TDP1 cell noCPT 12µM (no result: ASM inhibitor, IL-1B inflam inh)
Cn1cnc(S(=O)(=O)Nc2ccc(OC(F)F)cc2)c1	none
Nn1c(COc2cccc(Br)c2)nnc1SCC(=O)NCC1CCCO1 (centres undefined)	none
Cc1ccc(NC(=O)c2nc[nH]c2C(=O)N(C)Cc2ccccc2)cc1	TGFb SMAD3 inh inconclusive, DT40 TDP1 CPT inconclusive, TDP1 cell noCPT inconclusive
CC(=O)C(=Nc1ccc(Cl)cc1Cl)NNc1cccc(Cl)c1	TGFb SMAD3 inh 22µM, DT40 TDP1 CPT inconclusive, TDP1 cell noCPT inconclusive
CNC(=O)/C(C#N)=C/c1ccc(-c2nc3ccccc3s2)o1	TDP1 cell noCPT inconclusive (no result: IL-1B inflam inh)
CCNC(=S)N1CCC(C(N)=O)CC1	none
COc1ccc(Cn2ccnc2SCC(=O)NC2CCCC2)cc1	TGFb SMAD3 inh inconclusive
CCCCN(C)C(=O)c1oc2ccc(S(=O)(=O)N3CCCCCC3)cc2c1C	TGFb SMAD3 inh inconclusive, DT40 TDP1 CPT 18.4µM, TDP1 cell noCPT inconclusive, IL-1B inflam inh -67.6
COc1ccc(CNC(=O)c2ccc(NC(=O)N3CCSc4ncccc43)cc2)cc1OC	none (no result: ASM inhibitor, IL-1B inflam inh)
CCOC(=O)C1=C(CSc2nccn2C)NC(=O)NC1c1cc(C)ccc1C (centres undefined)	none
CC(C)CC(=O)c1c(O)c(C=O)c(O)c2c1O[C@@]1(C)[C@@H](C2)C[C@H]2C[C@@H]1C2(C)C	none
COc1ccc(-c2cnc(NCc3cc4c(cc3[N+](=O)[O-])OCO4)n2C)cc1	TGFb SMAD3 inh inconclusive, DT40 TDP1 CPT 26µM, TDP1 cell noCPT 13µM, IL-1B inflam inh -51
COc1ccc(S(=O)(=O)N2CCCCC2)cc1NC(=O)Cc1ccc(Br)cc1	DT40 TDP1 CPT inconclusive
O=C(N/N=C/c1cc(Br)ccc1O)Nc1ccccc1	TGFb SMAD3 inh inconclusive, DT40 TDP1 CPT inconclusive, TDP1 cell noCPT inconclusive, IL-1B inflam inh -97
